# According to ChEMBL document CHEMBL3988442, “University of Dundee, Small-Polar-MMV Screening Library” (2021):
# In all, about 48,000 compounds went through this assay and about 13,000 (27%) showed an effect of 50% or more. Some of the results follow.
# Tested on: Wolbachia pipientis
# Experiment: Anti-Wolbachia Cell-Based Screen
# Format: functional
# Set-up: scale not given: in the data most compounds retested in dose-response had high values
# Settings: 5 µM
row,Structure (SMILES),Percent Effect
1,O=C(c1cc(C2CC2)[nH]n1)N1CCN(Cc2ccccc2)CC1,113.8%
2,CN(C)Cc1cn2c(n1)CN(C1CCOC1)CC2 (stereo not drawn),93.96%
3,O=C(O)C(F)(F)F.c1coc(CN2CCC3(CCOCC3COCC3CC3)CC2)c1 (stereo not drawn),-46.4%
4,CC(C)N1CCC(CC(=O)NCc2cc(O)ncn2)CC1,-21.37%
5,COc1ccc(C2(NC(=O)CCn3cncn3)CCCCC2)cc1,-6.832%
6,NC(=O)N1CCCC(C(=O)NCCOc2ccc(F)cc2F)C1 (stereo not drawn),-7.563%
7,COCC(=O)N1CCN(C)C(=O)C(Cc2ccc(-c3cccs3)cc2)C1 (stereo not drawn),126.7%
8,Cc1cc(C(=O)N2CCCC3(CNC(=O)O3)C2)c2c(C)nn(C)c2n1 (stereo not drawn),2.308%
9,CSCCCNC(=O)c1coc(Cn2cnc3ccccc32)n1,7.588%
10,CC(C)SCC(=O)N1Cc2cnc(-c3ccccc3)nc2C1,3.989%
11,CN(C)C(C(=O)NCC1(Cn2cccn2)CC1)c1ccc(F)cc1 (stereo not drawn),-7.743%
12,O=C(CCc1cc2n(n1)CCCN(C(=O)c1ccncc1)C2)NC1CC1,139.8%
13,O=C1CC(c2ccccc2)C2(CCN(C(=O)c3cnccn3)CC2)N1 (stereo not drawn),-7.237%
14,CCS(=O)(=O)N1CCc2c(CN(C)Cc3ccco3)cncc2C1.Cl.Cl,0.2646%
15,CCc1ncncc1C(=O)N1CCCN(Cc2ccc(C)cc2)CC1,-0.6521%
16,CNC(=O)c1sc(C(NC(=O)c2ccccc2)C2CC2)nc1C (stereo not drawn),1.807%
17,COc1ccc(-c2ccc(C(=O)NS(C)(=O)=O)c(F)c2)cc1,-4.531%
18,CC(SCC(=O)NC(N)=O)c1ccc(Cl)cc1 (stereo not drawn),8.768%
19,Cc1ncc(C(=O)NC2CCc3nccn3C2)c(C(C)C)n1 (stereo not drawn),126.1%
20,CC1CCN(C(=O)Cn2cc(I)cn2)CC1,2.364%
21,Cn1ncc(NC(=O)Cn2ccc(-c3ccc(F)cc3)n2)n1,6.673%
22,O=C(Cn1ccc2c(Cl)cccc21)Nc1nc[nH]n1,213.7%
23,CCOCCN1CCN(CC(O)c2cc(Cl)ccc2Cl)CC1 (stereo not drawn),18.57%
24,O=S(=O)(NCC1(O)CCOc2ccccc21)c1ccc(Br)s1 (stereo not drawn),-8.06%
25,CC1(c2ccccc2)CCC(=O)N(CCCN2CCOCC2)C1 (stereo not drawn),6.196%

row,Structure (SMILES),Percent Effect
1,O=C(N1CCCO1)[C@@]12CCO[C@@H]1CCN(C1CCCCC1)C2.O=C(O)C(F)(F)F,6.239%
2,Cc1cc(C)n(C2CCCN(C(=O)c3cccc4c3OCO4)C2)n1 (stereo not drawn),86.78%
3,CC(=O)N1CCCN(C(C)C(=O)Nc2ccnn2C(C)C)CC1 (stereo not drawn),14.5%
4,CCOC(C)c1nc(Cn2cccn2)cs1 (stereo not drawn),-9.016%
5,CCOc1ccc(N(C)Cc2nnc(C)o2)cc1,3.578%
6,CN(CC(=O)N1CC(Oc2ccccc2Cl)C1)Cc1ccncc1,-2.119%
7,CC(C)Cn1cnnc1C1CCCN1C(=O)OC(C)(C)C (stereo not drawn),4.117%
8,Cc1oc(C)c(C(=O)NCc2cccc(NC(=O)CN(C)C)c2)c1C,14.93%
9,Cc1ccc(NC2CCN(C(=O)CCc3c(C)noc3C)CC2)nn1,116%
10,CNC(=O)c1ccc(C2CN(C(=O)c3scnc3C)CCO2)nc1 (stereo not drawn),111.8%
11,COCCN1CCC(CN(CC2CCCO2)C(=O)CCNC(C)=O)CC1 (stereo not drawn),-5.608%
12,Cc1nc(CN2CCc3nn(C(C)C)c(=O)cc3C2)oc1C,-3.167%
13,COCCN1C[C@H]2CN(Cc3cccc(OC(F)(F)F)c3)CCN2C1=O,-4.744%
14,CCN1CC2(CC1=O)CN(C(=O)C(C)C)CCN(S(C)(=O)=O)C2 (stereo not drawn),4.611%
15,CN(Cc1ccc(F)cc1)C(=O)CN1CCOC(Cn2cccn2)C1 (stereo not drawn),121.8%
16,CCCC(N)CNS(=O)(=O)Cc1cccc(C#N)c1.Cl (stereo not drawn),-1.555%
17,CN(C)CCCNC(=O)c1ccccc1NC(=O)c1ccccc1Cl,105.1%
18,N#Cc1ccc2c(c1)CN(C(=O)c1nc[nH]n1)C2c1cnco1 (stereo not drawn),-15.48%
19,Cn1cc(C2CC(=O)NC23CCN(c2ncc(F)cn2)CC3)cn1 (stereo not drawn),-28.26%
20,CC(C)(C)NC(=O)[C@@H]1CNC[C@]12Cc1ccccc1C(=O)N2,114.2%
21,COCCN1C(=O)CC[C@]12CC[C@@H](NCc1cccnc1OC)CC2.O=C(O)C(F)(F)F.O=C(O)C(F)(F)F,-1.329%
22,Cc1nc2cc(C(=O)N(CCN(C)C)CCN(C)C)ccc2n1C,-1.95%
23,CC(C)(C)c1ncc(CNc2ccn(CCc3ccncc3)n2)s1,6.667%
24,O=C1CCOC[C@]2(CN(Cc3ccccc3)C[C@H]2c2cccnc2)N1,97.51%
25,CN(Cc1ccsc1)C(=O)CNC(=O)N1CCc2ccccc2C1,90.63%

row,Structure (SMILES),Percent Effect
1,CC(NC(=O)CNCCn1cccn1)c1ccc2c(c1)OCCO2 (stereo not drawn),-2.168%
2,Cn1ncnc1CCNC(=O)c1cc(Cl)c(Cl)n1C,-10.92%
3,CN1C(=O)CC2(CCN(S(=O)(=O)C3CC3)CC2)c2ccccc21,18.32%
4,C=Cn1ncc(CN2C[C@@H]3CCCN3C[C@@H]2CCSC)c1C,137.5%
5,CNC(=O)c1ccc(C(=O)N2CCCC(n3ccnc3)C2)cn1 (stereo not drawn),118%
6,O=S(=O)(C1CC1)N1CCO[C@H]2[C@H](OCC3CCCC3)CC[C@@H]21,-8.752%
7,Cc1ccc(CN2CC[C@H](c3nnc(COc4ccc(F)cc4)o3)C2)o1,-1.742%
8,C=C(C)CN(CC)C(=O)c1cc(Cl)ccc1NS(C)(=O)=O,-12.97%
9,CCCN1CCCC2(CCN(S(=O)(=O)c3cccnc3)C2)C1=O (stereo not drawn),3.088%
10,CN(C)c1nc2c(c(=O)[nH]1)CCN(C(=O)c1cccc3nccnc13)C2,3.463%
11,OCCNc1nccc(-c2cn3nccc3nc2C2CCCCC2)n1,109.1%
12,COc1ccccc1C1CNCCN1C(C)=O (stereo not drawn),170.5%
13,Cc1cc(CN(C)C(=O)c2ccc(C(F)(F)F)nc2)no1,4.429%
14,Cl.Cl.Cn1cnc2c(N3CCOCC3)nc(C3CCNCC3)cc21,-9.589%
15,O=C(C1CCCOC1)N1CCCCc2ccccc21 (stereo not drawn),-3.66%
16,CN1C(=O)CC[C@]12CC[C@@H](NC(=O)NCc1cccnc1)CC2.O=C(O)C(F)(F)F,120.2%
17,CCC(C)N1CCC(Oc2ccc(C(=O)NCCN(C)C)cc2Cl)CC1 (stereo not drawn),0.8675%
18,CC1(C)Oc2ccc(NC(=O)c3ccc(=O)[nH]n3)cc2O1,-5.037%
19,Cc1nc(CNC(=O)CCN2CCN(c3ccccc3)CC2)oc1C,0.8962%
20,Cc1nc(C)c(CNCc2nnc3n2CCCC3C(F)(F)F)s1 (stereo not drawn),-2.721%
21,CC(C)c1cc(NC2CCN(C(=O)N3CCCC3)CC2)ncn1,-23.56%
22,CC(C)CN(c1cn[nH]c1)S(=O)(=O)c1cccc(C#N)c1,-11.66%
23,CC(C)Cc1noc(CNc2cccc(-c3nnnn3C)c2)n1,3.895%
24,Cn1ccc(C(=O)NC2CCN(c3ncccn3)CC2)cc1=O,3.49%
25,Cc1ccc(NC(=O)N(C)C)c(C(=O)OCC(=O)NC2CCCC2)c1,-9.857%

row,Structure (SMILES),Percent Effect
1,CN1CCC(Cc2noc(-c3cn(Cc4ccc(F)cc4)nn3)n2)CC1,-9.878%
2,CN(C)c1ccc(C(=O)NCc2csc(Br)c2)cn1,132.1%
3,COc1ccc(NC(=O)CCC2CCCN(Cc3ncon3)C2)c(C)c1 (stereo not drawn),0.05921%
4,COc1cccc2c1OCC(CNC(=O)CCCN1CCOCC1)C2 (stereo not drawn),2.111%
5,Cn1cc2c(n1)C(CNC1CCOCC1)OCC2.O=C(O)C(F)(F)F (stereo not drawn),-8.385%
6,Cc1ncc(CNC(=O)Cc2cccs2)c(C2CCCN2C)n1 (stereo not drawn),125.2%
7,Cc1ccc(CS(=O)(=O)CC(=O)NCc2ccccc2F)cc1,-26.12%
8,O=S(=O)(Nc1ccc(N2CCOCC2)cc1)c1cccc(F)c1,2.423%
9,O=C(O)C(F)(F)F.c1csc(CN2CCC3(CCCN(c4nncs4)C3)C2)n1 (stereo not drawn),-3.653%
10,Cc1ccc2c(c1)C1(CCNCC1)CC2N1CCOCC1 (stereo not drawn),0.9204%
11,O=C(c1cccc2c1OCO2)N1CCCC(n2ccnc2)C1 (stereo not drawn),115.9%
12,CN(Cc1cncnc1)Cc1cn2c(n1)CN(C1CCOC1)CC2.O=C(O)C(F)(F)F.O=C(O)C(F)(F)F (stereo not drawn),-14.81%
13,CCC(NC(=O)c1cccc2[nH]ccc12)C(=O)N1CCOCC1 (stereo not drawn),-2.082%
14,Cc1cnn(CC2CCCN2Cc2nnc(C3CC3)n2C)c1 (stereo not drawn),103.3%
15,Cc1ccccc1C1CCN(CCn2cc(-c3cccc(O)c3)nn2)C1 (stereo not drawn),-0.06043%
16,CCNc1ccnc(N2CCCC(CCOC)(C(=O)O)C2)n1 (stereo not drawn),-0.7265%
17,O=C1NCCN1C1CCN(Cc2nc(-c3ccccc3)no2)CC1,96.78%
18,Cc1cccc(C(=O)NCc2ccnc(N(C)C)c2)n1,-3.78%
19,CCCOc1ccc(C(=O)N[C@@H]2CCNC[C@H]2O)cc1Cl,4.821%
20,CC1(C(=O)NCCN2CCCCC2)CCCN1C(=O)c1ccccc1 (stereo not drawn),0.8057%
21,O=C(NCCN1CCOCC1)c1ccc(OCc2ccccc2)nc1,-12.09%
22,Cc1ccccc1CSc1nc(=O)n(CCO)c2c1CCC2,18.09%
23,COc1cccc(C(=O)N2CCCC(C(=O)CCc3ccccc3)C2)c1 (stereo not drawn),-1.62%
